Source: PubChem BioAssay (National Center for Advancing Translational Sciences (NCATS))
MCF10A rerep = A quantitative high throughput screen for small molecules that induce DNA re-replication in MCF 10a normal breast cells. MCF 10A DNA re-replication, Hoechst nuclear intensity, 48 h. Potency, µM (highest dose often 46.1 µM), inactives show at the highest dose activity, positive = re-replication, most hits filed as activators. 350,000 compounds, 2.9% hits; note: potency is the fitted concentration of half-maximal effect; % of control where 0% means no effect; nearly all actives have a fitted effect of over 50% in size
Giardia kill = Small Molecules that selectively kill Giardia lamblia: qHTS; activity change, % at 7.66 µM, hits read low; Giardia lamblia trophozoite viability; 340,000 compounds, 0.15% hits; in the data active = activity change below about -80%; inconclusive = between about -30% and that limit;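 note: parasites exposed to compound for two days anaerobically before the ATP read; % is set by controls: 0 for no effect and ±100 for the full control effect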
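Trophozoites 100 cells/well + cpd; 48 hrs, 37 deg C, anaerobic. ATPLite 1-Step added, 15-30 min RT, luminescence read (ATP-based viability).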
SW480 rereplic = A quantitative high throughput screen for small molecules that induce DNA re-replication in SW480 colon adenocarcinoma cells; 340,000 compounds, 1.8% hits; SW480 DNA re-replication, Hoechst DNA content imaging, 48 h; Potency, µM (series often up to 46.1 µM), for the others: at the top dose re-replication activation, hits mostly activators; note: potency is the fitted concentration of half-maximal effect; % of control where 0% means no effect; nearly all actives have a fitted effect of over 55% in size
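DNA re-replication was detected as more nuclei of elevated Hoechst intensity after 48 hr exposure to compound (23 nL pinned per well of 250 cells).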
uPA surface inh = qHTS for Inhibitors of Cell Surface uPA Generation; cell surface uPA generation assay, qHTS; Potency, µM (doses to about 38.3 µM), without a hit: top-dose activity change, negative = inhibition, actives largely listed as inhibitors; 330,000 compounds, 0.31% hits; active = well fitted inhibition curve with a large enough effect; inconclusive = small, poorly fitted or top-dose-only effect; inactive = no such curve, though single readings can be large or run the other way; tested in mouse RAW 264.7 cells; note: potency is the fitted concentration of half-maximal effect; % is set by controls: 0 for no effect and ±100 for the full control effect; nearly all actives have a fitted effect of over 55% in size
Starred values were filed as active, the others as inactive. Rows were chosen to be rich in hits. Some 4.3% of all compounds tested hit in one or more screens of this group. Unless noted, calls come from the whole dose curve; as a rule, active = well fitted activation curve with a large enough effect; inconclusive = small, poorly fitted or top-dose-only effect; inactive = no such curve, though single readings can be large or run the other way.

Results for CC[C@]12CCCN3CCc4c(n(c5ccccc45)C(=O)C1)[C@@H]32 ?
MCF10A rerep: inconclusive; Giardia kill: 2; SW480 rereplic: 13µM*; uPA surface inh: 3.2µM*

Results for O=C(NCCC1=CCCCC1)Nc1ccc2nsnc2c1 ?
MCF10A rerep: inconclusive; Giardia kill: 9; SW480 rereplic: 7%; uPA surface inh: -6%

How did CC(C)Nc1cccnc1N1CCN(C(=O)c2cc3cc(NS(C)(=O)=O)ccc3[nH]2)CC1 do in these assays?
MCF10A rerep: 13%; SW480 rereplic: 16%

How did Cc1ccc(/C=C/c2ccc3cccc(O)c3n2)s1 do in these assays?
MCF10A rerep: 25%; Giardia kill: 2; SW480 rereplic: inconclusive; uPA surface inh: -4%

How did COc1cc(/C=N/Nc2ccc(C(=O)O)cc2)ccc1O do in these assays?
MCF10A rerep: -1%; Giardia kill: -3; SW480 rereplic: -4%; uPA surface inh: -7%

How did NC(=O)CCCCC1CCSS1 (stereo unspecified) do in these assays?
MCF10A rerep: 7%; SW480 rereplic: -4%

What do the screens show for `CCOc1ccc(-n2nnnc2SCC(=O)c2ccccc2)cc1`?
MCF10A rerep: 4.1µM*; Giardia kill: -28; SW480 rereplic: inconclusive; uPA surface inh: -11%

What do the screens show for `COc1cc(C(C[N+](=O)[O-])c2c(C)[nH]c3ccccc23)ccc1O` (stereo unspecified)?
MCF10A rerep: 0%; Giardia kill: 34; SW480 rereplic: -1%; uPA surface inh: -3%

How did O=C(NCC1(N2CCOCC2)CCCCC1)c1cccc(S(=O)(=O)N2CCc3ccccc3C2)c1 do in these assays?
MCF10A rerep: 15µM*; Giardia kill: 11; SW480 rereplic: 6%; uPA surface inh: -2%

Results for O=C(Nc1ccc(C(F)(F)F)cc1Cl)c1ccc(Cn2cc(Br)cn2)o1 ?
MCF10A rerep: 13µM*; Giardia kill: -11; SW480 rereplic: -2%; uPA surface inh: -4%

Results for Cc1onc(C(=O)N2CCN(C(c3ccccc3)c3ccccc3)CC2)c1[N+](=O)[O-] ?
MCF10A rerep: 4%; Giardia kill: 6; SW480 rereplic: 4.1µM*; uPA surface inh: 10µM*

How did CC(=O)N1CCN(S(=O)(=O)c2cccc(C(=O)OCC(=O)Nc3c(Cl)cccc3C(F)(F)F)c2)CC1 do in these assays?
MCF10A rerep: 0%; Giardia kill: -7; SW480 rereplic: -18%; uPA surface inh: -2%

Results for COc1cc(-c2ccc3c(=O)c4ccccc4n(C)c3c2)cc(OC)c1OC ?
MCF10A rerep: inconclusive; Giardia kill: -18; SW480 rereplic: 13µM*; uPA surface inh: inconclusive

Results for CCCCNC(=O)c1cc2c(=O)n3cccc(C)c3nc2n(CCN2CCOCC2)c1=N ?
MCF10A rerep: inconclusive; Giardia kill: 1; SW480 rereplic: inconclusive; uPA surface inh: -3%

Results for Cc1cc(C(=O)OCC(=O)NCc2ccco2)c(C)n1-c1ccc(F)cc1 ?
MCF10A rerep: 2.1µM*; Giardia kill: -1; SW480 rereplic: 3.7µM*; uPA surface inh: -14%

What do the screens show for `CNC(=O)N1CCC(C(=O)c2c(C)c(C)c(C)c(C)c2C)CC1`?
MCF10A rerep: 3%; Giardia kill: 10; SW480 rereplic: -17%; uPA surface inh: -1%

Results for COc1ccc(N2C(=O)N3[C@@H]4c5ccccc5OC[C@@H]4[C@@H](c4ccccc4)[C@@]3(C)C2=O)cc1 ?
MCF10A rerep: 6%; Giardia kill: -24; SW480 rereplic: 17%; uPA surface inh: 25%

How did CC1=C(C(=O)OCc2ccccc2)C(/C=C/c2ccccc2)NC(=S)N1 (stereo unspecified) do in these assays?
MCF10A rerep: 23µM*; Giardia kill: -6; SW480 rereplic: 10%; uPA surface inh: 4%

How did COC(=O)[C@@]12CCCCN1[C@H](c1ccc(-c3ccc(C(C)=O)cc3)c(OC)c1)[C@@H]1C(=O)N(C)C(=O)[C@@H]12 do in these assays?
MCF10A rerep: 13%; Giardia kill: 14; SW480 rereplic: 1%; uPA surface inh: -4%

What do the screens show for `COc1ccc(CC(=O)NCC2(N3CCCCC3)CCCCC2)cc1`?
MCF10A rerep: inconclusive; Giardia kill: -1; SW480 rereplic: 23µM*; uPA surface inh: -8%

How did Cc1onc(-c2ccccc2)c1C(=O)OCC(=O)NCc1ccc(F)cc1 do in these assays?
MCF10A rerep: -10%; Giardia kill: 32; SW480 rereplic: -6%; uPA surface inh: -3%

How did Cc1ccc(C)c(NC(=O)c2cnn3ccccc23)c1 do in these assays?
MCF10A rerep: 1%; Giardia kill: 7; SW480 rereplic: 16%; uPA surface inh: 11µM*
